Rows were chosen to be rich in hits. Some 0.95% of all compounds tested hit in one or more screens of this group.
RE007 growth inh – qHTS Assay for Inhibitors of the HIV-1 protein Vpr. S. pombe RE007 Vpr strain, BacTiter-Glo ATP luminescence, 24 h. Potency, µM (doses to about 92.2 µM), actives largely listed as inhibitors. 360,000 compounds, 0.21% hits; active = well fitted falling curve with a large enough effect; inconclusive = small, poorly fitted or top-dose-only effect; inactive = no such curve, though single readings can be large or run the other way; also: nearly all actives have a fitted effect of over 50% in size
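Fission yeast RE007 carrying one integrated HIV-1 vpr copy, seeded at OD 0.01 in PMG+AL medium with 23 nL pinned compound. Grown 24 h at 30 degrees; viability read by BacTiter-Glo luminescence after 5 min.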
LmPK inh – qHTS Assay for Inhibitors of Leishmania Mexicana Pyruvate Kinase (LmPK). purified LmPK, Kinase-Glo ATP luminescence, 1 h. Potency, µM (series often up to 57.5 µM), usual class: inhibitors. 290,000 compounds, 0.37% hits. Q27686
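Screened at intermediate enzyme activity to detect both inhibitors and activators: LmPK at 0.1 nM, with a 0.5 nM enzyme column as activation reference. PEP 0.5 mM, ADP 0.1 mM; ATP detected by luminescence after 1 h.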
Giardia FBPA inh-1 – qHTS Assay for Inhibitors of Fructose-1,6-bisphosphate Aldolase from Giardia Lamblia | purified Giardia FBPA | AID 2451, 2010 | Potency, µM (series often up to 59.6 µM), usual class: inhibitors | 290,000 compounds, 0.71% hits; also: nearly all actives have a fitted effect of over 55% in size
Target sequence (A8B2U2 whole entry, looked up): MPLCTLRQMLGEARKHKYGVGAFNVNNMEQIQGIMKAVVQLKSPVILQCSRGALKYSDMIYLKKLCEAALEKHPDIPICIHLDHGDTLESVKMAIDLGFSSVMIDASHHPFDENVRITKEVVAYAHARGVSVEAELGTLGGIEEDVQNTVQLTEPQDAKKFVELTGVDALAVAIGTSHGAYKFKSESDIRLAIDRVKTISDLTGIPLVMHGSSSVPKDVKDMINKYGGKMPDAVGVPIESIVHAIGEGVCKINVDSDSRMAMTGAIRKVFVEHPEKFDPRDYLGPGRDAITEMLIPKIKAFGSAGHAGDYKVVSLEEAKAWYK
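40 nM FBPA preincubated 10 min at RT with compound (up to 57.5 uM final), then substrate plus GAPDH/TPI/NAD/arsenate coupling and diaphorase/resazurin added. Fluorescence read after 20 min at RT, 525/598 nm.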
Tb PYK inh – qHTS of Trypanosoma Brucei Inhibitors. pyruvate kinase (Trypanosoma brucei), Q57TT1. TbPYK enzyme, Kinase-Glo Plus ATP luminescence, 45 min. Potency, µM (titrated, usually from 76.8 µM), actives largely listed as inhibitors. 410,000 compounds, 0.12% hits. AID 624173, 2012; also: nearly all actives have a fitted effect of over 50% in size
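Activity of T. brucei pyruvate kinase was followed by Kinase-Glo Plus luminescence after the enzyme reacted 45 min at room temperature with 130 uM ADP (final) and substrate. Test compounds were added before ADP at multiple concentrations.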
Giardia growth – qHTS Assay for Inhibitors of Fructose-1,6-bisphosphate Aldolase from Giardia Lamblia: Giardia lamblia growth inhibition; Giardia lamblia trophozoite growth inhibition; 1,500 compounds, 5% hits; shares compounds with Giardia FBPA inh-1; Potency, µM (highest dose often 57.5 µM), most hits filed as inhibitors; AID 2785, 2010;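 also: trophozoites exposed to compound for 48 h at 37 °C; nearly all actives have a fitted effect of over 70% in size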
Mammalian tox – qHTS Assay for Inhibitors of Fructose-1,6-bisphosphate Aldolase from Giardia Lamblia: Mammalian cellular toxicity | shares compounds with Giardia FBPA inh-1 | mammalian cell viability counter-screen, qHTS | Potency, µM (top dose mostly 57.5 µM), most hits filed as inhibitors | 1,500 compounds, 4% hits | AID 2786, 2010;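 also: Chinese hamster ovary cells used as mammalian cytotoxicity surrogate; viability measured as cellular ATP by luminescence; compound exposure lasted 48 h before reading; nearly all actives have a fitted effect of over 60% in size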
Giardia FBPA inh-2 – qHTS Assay for Inhibitors of Fructose-1,6-bisphosphate Aldolase from Giardia Lamblia: Primary screen confirmation; 1,500 compounds, 5% hits; AID 2787, 2010; shares compounds with Giardia FBPA inh-1; purified Giardia aldolase enzyme activity, qHTS; Potency, µM (top dose mostly 57.5 µM), actives largely listed as inhibitors; also: nearly all actives have a fitted effect of over 45% in size
Rabbit FBPA inh – qHTS Assay for Inhibitors of Fructose-1,6-bisphosphate Aldolase from Giardia Lamblia: Rabbit FBPA Selectivity. shares compounds with Giardia FBPA inh-1. Potency, µM (top dose mostly 57.5 µM), most hits filed as inhibitors. 1,500 compounds, 4% hits. Rabbit muscle FBPA enzyme inhibition, selectivity counter-screen; also: nearly all actives have a fitted effect of over 60% in size
GAPDH coupling – qHTS Assay for Inhibitors of Fructose-1,6-bisphosphate Aldolase from Giardia Lamblia: Coupling assay counterscreen confirmation; 1,500 compounds, 6% hits; Potency, µM (titrated, usually from 57.5 µM), actives largely listed as inhibitors; shares compounds with Giardia FBPA inh-1; GAPDH coupling enzyme counterscreen, biochemical, qHTS; also: nearly all actives have a fitted effect of over 55% in size
Of the large screens only hits and unclear results are named; the others gave an inactive call (follow-up assays come after a bar, where shown); [ ] = dose if it differs, or a comment. Unless noted, calls follow the shape of the dose curve; as a rule, active = well fitted curve in the direction sought with a large enough effect; inconclusive = small, poorly fitted or top-dose-only effect, or another doubt; inactive = no such curve, though single readings can be large; an effect the other way counts as inactive or inconclusive.

Cc1cc(=O)n2cccc(O)c2n1	Giardia FBPA inh-1 20µM | Giardia growth inactive | Mammalian tox inactive | Giardia FBPA inh-2 inactive | Rabbit FBPA inh inconclusive | GAPDH coupling inconclusive
C/C(=N\Nc1ccc2nncn2n1)c1ccco1	none
N#C/C(=C(/O)COC(=O)c1cccnc1Cl)c1nc2ccccc2[nH]1	Giardia FBPA inh-1 17.7µM | Giardia growth inactive | Mammalian tox inactive | Giardia FBPA inh-2 inactive | Rabbit FBPA inh inactive | GAPDH coupling inactive
COc1ccc2nc(SCC(=O)Nc3c(C)cccc3C)[nH]c2c1	none
N#C/C(=C(/O)COC(=O)c1ccc(O)cc1)c1nc2ccccc2[nH]1	Giardia FBPA inh-1 9.98µM | Giardia growth inactive | Mammalian tox inactive | Giardia FBPA inh-2 inactive | Rabbit FBPA inh inactive | GAPDH coupling inactive
Oc1ccc(C2C[C@H]3CC[C@@H]2C3)cc1O (stereo partly specified)	LmPK inh inconclusive, Giardia FBPA inh-1 28µM, Tb PYK inh inconclusive | Giardia growth inactive | Mammalian tox inactive | Giardia FBPA inh-2 14µM | Rabbit FBPA inh 32µM | GAPDH coupling 32µM
CC(C)C(C(=O)Nc1ccccc1F)N1C(=O)c2ccccc2C1=O (stereo unspecified)	none (no result: LmPK inh, Giardia FBPA inh-1)
OCCN(CCO)c1cc2c3ccccc3ccc2c2ccccc12	RE007 growth inh inconclusive (no result: LmPK inh, Giardia FBPA inh-1)
COc1cc2c(cc1OC)C1O[C@](c3ccsc3)(C2)OC2=C1C(=O)OC1(CCCCC1)C2	none (no result: RE007 growth inh, Tb PYK inh)
CCCCc1c(O)nc(SC2CC(=O)N(c3ccc(C(=O)OCC)cc3)C2=O)[nH]c1=O (stereo unspecified)	Giardia FBPA inh-1 7.1µM | Giardia growth inactive[10.4 µM] | Mammalian tox inactive | Giardia FBPA inh-2 inactive | Rabbit FBPA inh inactive | GAPDH coupling inactive
COCC1C2CC[C@H]3C(OCc4ccc(F)cc4C(F)(F)F)OC[C@]4(C)[C@H]3C2=C(CN4C(=O)OC(C)(C)C)[C@H](C)C1COC (stereo partly specified)	none (no result: RE007 growth inh, LmPK inh, Tb PYK inh)
CCNc1ncc2nc(-c3cc(F)cc(F)c3)c(=O)n(Cc3ccc(F)cc3)c2n1	none (no result: RE007 growth inh, LmPK inh, Tb PYK inh)
O=C(O)Cn1cnc2c(=S)nc[nH]c21	Giardia FBPA inh-1 3.5µM, Tb PYK inh inconclusive | Giardia growth inactive | Mammalian tox inactive | Giardia FBPA inh-2 inactive | Rabbit FBPA inh inactive | GAPDH coupling inactive
Cc1nnc(N/N=C/c2cccc(OCc3ccc(Cl)c(Cl)c3)c2)n1N	Giardia FBPA inh-1 17.7µM | Giardia growth inconclusive | Mammalian tox inactive | Giardia FBPA inh-2 inconclusive | Rabbit FBPA inh inactive | GAPDH coupling inconclusive
O=C(CCCN1C(=O)/C(=C\c2cccs2)SC1=S)Nc1cccc(C(=O)O)c1	none
CCC1=C2CC[C@H]3C(=O)NC(=O)[C@H]3[C@H]2[C@@]2(C)C(=NCCOC)OC(=O)N2C1=O	none (no result: RE007 growth inh, LmPK inh, Tb PYK inh)
O=C(CCCN1C(=O)/C(=C/c2ccco2)SC1=S)Nc1cccc(C(=O)O)c1	Giardia FBPA inh-1 15.8µM | Giardia growth inactive[10.4 µM] | Mammalian tox inactive | Giardia FBPA inh-2 inactive | Rabbit FBPA inh inactive | GAPDH coupling inactive
c1ccc(N2CCN(c3ncnc4c3nc3n4CCCCC3)CC2)cc1	none (no result: RE007 growth inh, LmPK inh, Giardia FBPA inh-1)
O=S1(=O)C2CC3C=CC2(CN1Cc1cccc(F)c1)O3 (stereo unspecified)	none (no result: RE007 growth inh, LmPK inh, Tb PYK inh)

From PubChem
